{"source": "PubChem BioAssay (NCI)", "test_system": "HL-60(TB) leukemia", "experiment": "NCI-60 one-dose screen, 48 h (100 = growth as untreated, 0 = no growth, -100 = all killed)", "conditions": "10 µM unless noted", "note": "The panel holds about 83,000 compounds, 20% with a hit somewhere; the sample as a whole holds those more often.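 Testing used 96-well plates and a 48-hour single-concentration exposure. Example: -40 means 40% of the starting cells died.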 A number with no mark means an inactive call. Calls of active or inactive are those of the source. The calls were made as follows: active = growth percent below 10; inactive = the rest."}
{"compound": "CC1(C)CC[C@]2(CO)CC[C@]3(C)C(=CC[C@@H]4[C@@]5(C)CC[C@H](NCO)C(C)(C)[C@@H]5CC[C@]43C)[C@@H]2C1", "values": [{"measurement": "growth", "result": "-60.5% (active)"}]}
{"compound": "O=C(O)c1ccc2c(c1)nc(Nc1cccc(Cl)c1)c1ccncc12", "values": [{"measurement": "growth", "result": "-28.6% (active)"}]}
{"compound": "COc1ccc(/C=C2\\CCCC3=C2NC(N)=NC3c2ccc(OC)c(OC)c2)cc1OC", "note": "(centres undefined)", "values": [{"measurement": "growth", "result": 42.4, "unit": "%"}]}
{"compound": "CC1(C)O[C@H]2OC3CCC(=O)CC3(O)[C@H]2O1", "note": "(some centres undefined)", "values": [{"measurement": "growth", "result": 102, "unit": "%"}]}
{"compound": "CCOc1cccc(/C=N/NC(=O)c2cccc(Nc3ccnc(C(F)(F)F)c3)c2)c1O", "values": [{"measurement": "growth", "result": 14.1, "unit": "%"}]}
{"compound": "O=[N+]([O-])c1ccc(-c2cn(-c3ccccc3)c(-c3ccccc3)n2)cc1", "values": [{"measurement": "growth", "result": 87, "unit": "%"}]}
{"compound": "C=C[C@@H]1C[C@@H]2Cc3ccccc3N1O2", "values": [{"measurement": "growth", "result": "-12.8% (active)"}]}
{"compound": "COc1cc2c(cc1OC)C(=O)OC2", "values": [{"measurement": "growth", "result": 156, "unit": "%"}]}
{"compound": "COc1cccc(Nc2ccnc3[nH]c4ccc([N+](=O)[O-])cc4c23)c1", "values": [{"measurement": "growth", "result": 35.4, "unit": "%"}]}
{"compound": "COC(=O)[C@]12CC[C@@H](C)[C@H](C)[C@@H]1C1=CC[C@@H]3[C@@]4(C)C(C=O)=C[C@@](C)(COC(=O)c5ccco5)[C@@H]4[C@H](O)C[C@@]3(C)[C@]1(C)CC2", "values": [{"measurement": "growth", "result": "-21.9% (active)"}]}
{"compound": "O=C1/C(=C\\c2ccc([N+](=O)[O-])cc2)CS(=O)(=O)C/C1=C/c1ccc([N+](=O)[O-])cc1", "values": [{"measurement": "growth", "result": "-38.4% (active)"}]}
{"compound": "Cc1nnc(N/N=C/c2ccc([N+](=O)[O-])o2)[nH]c1=O", "values": [{"measurement": "growth", "result": "-34.8% (active)"}]}
{"compound": "OCC(O)COc1ccc(Cl)cc1Cl", "note": "(centres undefined)", "values": [{"measurement": "growth", "result": 103, "unit": "%"}]}
{"compound": "COC(=O)[C@@H](Cc1c[nH]c2ccccc12)NC(=O)[C@H](Cc1ccccc1)NCc1ccncc1", "values": [{"measurement": "growth", "result": 80.6, "unit": "%"}]}
{"compound": "COC(=O)c1cc2cc(-c3ccc(OC)cc3)cnc2[nH]1", "values": [{"measurement": "growth", "result": "-2.68% (active)"}]}
{"compound": "O=C1C2C(C(=O)N1CC[Se][Se]CCN1C(=O)C3C(C1=O)[C@H]1C=C[C@@H]3C1)[C@H]1C=C[C@@H]2C1", "note": "(some centres undefined)", "values": [{"measurement": "growth", "result": "-54.7% (active)"}]}
{"compound": "Cc1cc2cc3cc(C)c(N(C)C)cc3[n+](C)c2cc1N(C)C", "values": [{"measurement": "growth", "result": 47, "unit": "%"}]}
{"compound": "COc1cc(CCC[P+](c2ccccc2)(c2ccccc2)c2ccccc2)c(OC)c2c1OCO2", "values": [{"measurement": "growth", "result": 13.6, "unit": "%"}]}
{"compound": "CCOC(=O)n1ccn(C)c1=S", "values": [{"measurement": "growth", "result": 101, "unit": "%"}]}
{"compound": "CCOC(=O)C1=C(N)Oc2c(sc3c(C)cccc23)C1c1ccc(F)cc1", "note": "(centres undefined)", "values": [{"measurement": "growth", "result": "-39.3% (active)"}]}
{"compound": "CSc1nc(NCCO)c(C#N)c(-c2cccc([N+](=O)[O-])c2)n1", "values": [{"measurement": "growth", "result": 104, "unit": "%"}]}
{"compound": "NCCOCCOc1ccccc1", "values": [{"measurement": "growth", "result": 108, "unit": "%"}]}
{"compound": "O=C(Cn1c2ccccc2c2ccncc21)N/N=C\\c1ccc2ccccc2c1", "values": [{"measurement": "growth", "result": 40.5, "unit": "%"}]}
{"compound": "COc1cc(-c2cc(/C=C/C(=O)c3ccc(Cl)c(Cl)c3)[nH]n2)cc(OC)c1OC", "values": [{"measurement": "growth", "result": 87.3, "unit": "%"}]}
{"compound": "COc1cccc(OC)c1Oc1c(-c2nc3ccccc3s2)c(C)nn1-c1ccccc1", "values": [{"measurement": "growth", "result": 81.8, "unit": "%"}]}
{"compound": "COc1ccc(-c2nnc(COc3ccc(NS(=O)(=O)c4ccc(OC)cc4)cc3F)o2)cc1", "values": [{"measurement": "growth", "result": 76.6, "unit": "%"}]}
{"compound": "c1c(-c2cc(C3CC3)[nH]n2)n[nH]c1C1CC1", "values": [{"measurement": "growth", "result": 78.4, "unit": "%"}]}
{"compound": "O=C1c2c(O)cc(O)cc2OC(c2ccc(O)c(O)c2)C1O", "note": "(centres undefined)", "values": [{"measurement": "growth", "result": 110, "unit": "%"}]}
{"compound": "NS(=O)(=O)c1ccc(-n2ncc3c(=O)[nH]c(CN4CCN(c5cc6c(cc5F)c(=O)c(C(=O)O)cn6C5CC5)CC4)nc32)cc1", "values": [{"measurement": "growth", "result": 98, "unit": "%"}]}
{"compound": "N#Cc1ccc(O)c(C2=NCC(Cc3ccccc3)O2)c1", "note": "(centres undefined)", "values": [{"measurement": "growth", "result": 44, "unit": "%"}]}
{"compound": "Nc1nc(N)c2c(n1)NC(c1ccc(F)cc1)C1CCc3ccccc3C1=N2", "note": "(centres undefined)", "values": [{"measurement": "growth", "result": 16.5, "unit": "%"}]}
{"compound": "CC/C=C/C/C=C/C/C=C/C/C=C/C/C=C/C/C=C/CCC(=O)Nc1ccn([C@@H]2O[C@H](CO)[C@@H](O)C2(F)F)c(=O)n1", "values": [{"measurement": "growth", "result": "-16.1% (active)"}]}
{"compound": "CCCCN(CCC)CCCCCCCCCCN1CCCc2ccccc21", "values": [{"measurement": "growth", "result": 42.2, "unit": "%"}]}
{"compound": "CCCCOc1ccc(NC(=O)n2nc(NC(C)=O)c3cc(NC(C)=O)ccc32)cc1", "values": [{"measurement": "growth", "result": 72.9, "unit": "%"}]}
{"compound": "ClC1=C(Cl)C(Cl)=C(Cl)C1=Cc1ccc(Cl)cc1Cl", "values": [{"measurement": "growth", "result": "-12.7% (active)"}]}
{"compound": "Cc1ccc([N+](=O)[O-])cc1NC(=O)Nc1cccc(F)c1", "values": [{"measurement": "growth", "result": 58.7, "unit": "%"}]}
{"compound": "C#CCOc1ccc2ncnc(N3CCC(NC(=O)CCl)CC3)c2c1", "values": [{"measurement": "growth", "result": "68.8% [8.25 µM]"}]}
{"compound": "COc1cc(-c2[nH]ncc2Nc2ccc(Cl)cc2)cc(OC)c1OC", "values": [{"measurement": "growth", "result": 42.3, "unit": "%"}]}
{"compound": "CCC/C=C(/C(C)=O)C(=O)OCC", "values": [{"measurement": "growth", "result": 93.2, "unit": "%"}]}
